Assay [1] is described as follows: qHTS profiling of the MIPE4 collection as inhibitors of Plasmodium falciparum (3D7) proliferation (AID 743344; call rule not given here;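 further: scaled between DMSO vehicle wells and 0.29 µM artemisinin as full inhibition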). To be noted: P. falciparum 3D7 in erythrocytes, SYBR Green DNA fluorescence, 72 h; at 28.5 µM unless noted. An outline of the steps:
(§1)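 Parasite DNA was quantified by SYBR Green I fluorescence (ex 485, em 535 nm) after overnight lysis in saponin/Triton buffer at room temperature. Cultures at 0.3% parasitemia and 2.5% hematocrit were first exposed to compound for 72 h at 37 C; signals were normalised to artemisinin (0.29 uM) and vehicle wells.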
In general terms: In qHTS, concentration-response curves come from the screen itself.

The nature of assay [2]: qHTS profiling of the MIPE4 collection as inhibitors of Plasmodium falciparum (DD2) proliferation (AID 743345; call rule not given here). To be noted: P. falciparum Dd2 in erythrocytes, SYBR Green DNA, 72 h; at 28.5 µM unless noted. An outline of the steps: as §1
Assay [3] in a line: qHTS profiling of the MIPE4 collection as inhibitors of Plasmodium falciparum (DD2) proliferation (Rep 2) (AID 743346; call rule not given here). To be noted: P. falciparum Dd2 in erythrocytes, SYBR Green DNA, 72 h; at 28.5 µM unless noted. A digest of the protocol: as §1
The nature of assay [4]: qHTS profiling of the MIPE4 collection as inhibitors of Plasmodium falciparum (HB3) proliferation (AID 743347; call rule not given here;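 further: plate controls were DMSO vehicle wells for no effect and artemisinin wells for full effect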). To be noted: P. falciparum HB3 in erythrocytes, SYBR Green DNA, 72 h; at 28.5 µM unless noted. An outline of the steps:
as §1

The nature of assay [5]: High-throughput drug toxicity screening in the BPDCN cell line Gen2.2 (AID 1224824; call rule not given here;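 further: cells exposed to compounds for 48 h before reading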). To be noted: Gen2.2 BPDCN cells; at 45.8 µM (top of the series) unless noted. An outline of the steps:
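CellTiter-Glo luminescence read after 48 h compound exposure at 37 C defines viability; percent activity set with DMSO as 100% and bortezomib (9.2 uM final) as 0%. 500 exponentially growing cells per well, RPMI plus 10% FBS.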

Assay [6] is described as follows: High-throughput drug toxicity screening in the BPDCN cell line Cal-1 (AID 1224825; call rule not given here). To be noted: Cal-1 BPDCN cell viability, qHTS; at 45.8 µM (top of the series) unless noted. An outline of the steps: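 Percent activity derived from CellTiter-Glo luminescence, scaling DMSO to 100% and 9.2 uM final bortezomib to 0%. BPDCN Cal-1 cells (500/well, RPMI plus 10% FBS) incubated with compounds 48 hours at 37C before reading.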

Assay [7] can be described thus: qHTS assay for measurement of the activity of small molecule inhibitors on Zika virus induced Caspase-3 activity in human iPSC derived neural progenitor cells (hNPCs) (AID 1224857). Further: % of control where 0% means no effect; nearly all actives have a fitted effect of over 65% in size. A digest of the protocol:
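Values are percent inhibition of virus-induced caspase-3/7 signal, scaled between uninfected cells and ZIKV-infected cells. Infection used 2 FFU/cell for 6 h after 1 h compound exposure.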

Assay [8] can be described thus: qHTS assay for measurement of the activity of small molecule inhibitors on Zika virus induced Caspase-3 activity in human astrocytoma cells (AID 1224859).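 Further: plate controls were ZIKV-infected untreated cells for no effect and uninfected cells for full effect.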 A digest of the protocol:
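Compound added 1 h pre-infection; ZIKV 2 FFU/cell on SNB-19 cells, 6 h, 37 C/5% CO2. Caspase-Glo 3/7 luminescence; values as % inhibition of ZIKV-induced caspase activity.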

The nature of assay [9]: qHTS Screen of the MIPE 4.0 Collection Against Ewings Sarcoma (RDES) (AID 1259252). Further: nearly all actives have a fitted effect of over 35% in size. Further: potency means the concentration at half of the fitted maximal effect. An outline of the steps:
(§2)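 Cells plated in serum-containing RPMI (5% FBS) and treated with compound dilutions for 48 h. Readout luminescent viability; normalization relied on vehicle (no inhibition) and media-only columns (full inhibition).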

Assay [10] in a line: qHTS Screen of the MIPE 4.0 Collection Against Ewings Sarcoma (TC71) (AID 1259253). Further: nearly all actives have a fitted effect of over 40% in size. Further: potency means the concentration at half of the fitted maximal effect. An outline of the steps:
as §2

Assay [11] is described as follows: qHTS Screen of the MIPE 4.0 Collection Against Ewings Sarcoma (TC32) (AID 1259256). Further: potency means the concentration at half of the fitted maximal effect; nearly all actives have a fitted effect of over 45% in size. An outline of the steps: as §2
A short description of assay [12]: Identifying Small Molecule Inhibitors of Pancreatic Cancer Stem Cells (SN12C, Adherent) (AID 1259358).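 Further: potency means the concentration at half of the fitted maximal effect; cell survival measured after 48 h of compound exposure.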 An outline of the steps: (§3)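 Pre-formed 14-day tumor spheroids or adherent cells dosed and incubated 48 h, 37C, 5% CO2. Viability assessed by CellTiter-Glo.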
Assay [13] in a line: Identifying Small Molecule Inhibitors of Pancreatic Cancer Stem Cells (Panc1, Spheroid) (AID 1259359).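 Further: compound exposure lasted 48 h before reading.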 An outline of the steps: (§4)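 Endpoint: ATP-based luminescence, 48 h drug exposure. Bortezomib at 9.2 uM final as full-kill control; DMSO vehicle as negative control; activity normalized between vehicle and cell-free wells.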
Assay [14] is described as follows: Identifying Small Molecule Inhibitors of Pancreatic Cancer Stem Cells (SN12C, Spheroid) (AID 1259360). Further: potency means the concentration at half of the fitted maximal effect. To be noted: Potency: SN12C spheroid viability. An outline of the steps: as §4
Assay [15] can be described thus: Identifying Small Molecule Inhibitors of Pancreatic Cancer Stem Cells (A278, Adherent) (AID 1259361). Further: nearly all actives have a fitted effect of over 35% in size. An outline of the steps: as §3
A short description of assay [16]: qHTS Screen of the MIPE 4.0 Collection Against Ewings Sarcoma (EW8) (AID 1259255). Further: nearly all actives have a fitted effect of over 35% in size. Further: potency means the concentration at half of the fitted maximal effect.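 On viability: 100% = DMSO-treated cells and 0% = medium-only wells without cells.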 A digest of the protocol: as §2

Inconclusive results are not listed. The source made the active and inactive calls. Unless noted, the call rests on the fitted dose curve; in most records, active means well fitted curve in the direction sought with a large enough effect; inconclusive means small, poorly fitted or top-dose-only effect, or another doubt; inactive means no such curve, though single readings can be large; an effect the other way counts as inactive or inconclusive.

The results in this text go back to PubChem BioAssay (NCATS).

Compound `CN1CCC(COc2cnc(-c3cccc(Cn4nc(-c5cccc(C#N)c5)ccc4=O)c3)nc2)CC1` registered a parasite growth, % of DMSO control in [1] of 10.4%. In assay [2], the parasite growth remaining, % of DMSO control (lower = more inhibition) stood at 10.5%. The compound further registered a parasite growth, % of control (lower = inhibition) in assay [3] of 15.3%. In addition, in [4], the growth, % of control was found to be 4.54%. Moreover, in [5], the cell viability, % of control (lower = more cytotoxic) was determined as 92.7%. Besides, in [6], the viability (% of control) came to 5.37%. The Potency entry in [7] and in [8] was “inactive” in each case. In addition, the Potency in [9] is 7.43 µM (active); in assay [10] it was 13.2 µM (active); in [11] it was 20.9 µM (active).

As to `CC[C@H](C)n1cc(C)c2c(C(=O)NCc3c(C)cc(C)[nH]c3=O)cc(-c3ccc(N4CCNCC4)nc3)cc21`, the parasite growth, % of DMSO control in assay [1] came out at 4.84%. The parasite growth remaining, % of DMSO control (lower = more inhibition) in assay [2] stood at 8.83%. This compound also came in with a parasite growth, % of control (lower = inhibition) in assay [3] of 8.77%. This compound also had a growth, % of control in assay [4] of 6.2%. For the same compound, in assay [5], the cell viability, % of control (lower = more cytotoxic) turned out to be 133%. The viability (% of control) in assay [6] is 39.5%. Besides, the Potency result in [7] and in [8] was “inactive” in each case. Moreover, the Potency in [9] was 23.5 µM (active); in [10] it was 11.8 µM (active); in assay [11], 18.7 µM (active).

Consider `CCNC(=O)c1noc(-c2cc(C(C)C)c(O)cc2O)c1-c1ccc(CN2CCOCC2)cc1`, for which the parasite growth, % of DMSO control in assay [1] is 5.56%. Besides, in assay [2], the parasite growth remaining, % of DMSO control (lower = more inhibition) was found to be 7.71%. This compound yielded a parasite growth, % of control (lower = inhibition) in assay [3] of 9.57%. In [4], this compound returned a growth, % of control of 4.24%. The cell viability, % of control (lower = more cytotoxic) in assay [5] amounted to 14.2%. Further, in assay [6], the viability (% of control) was 7.68%. For the same compound, the Potency entry in assay [7], in [8] and in [13] was “inactive” in each case. Besides, the Potency in assay [9] was 0.105 µM (active); in assay [10], 0.118 µM (active); in assay [11] it was 0.059 µM (active); in assay [12], 10.5 nM (active); in [14], 7.4 nM (active). Besides, the IC50 (viability decrease) in assay [15] was 3.7 nM (active).

On to `COc1cc2ncn(-c3cc(OCc4ccccc4S(C)(=O)=O)c(C#N)s3)c2cc1OC`, for which the parasite growth remaining, % of DMSO control (lower = more inhibition) in assay [2] was 103%. Moreover, in [3], the parasite growth, % of control (lower = inhibition) amounted to 75.9%. The growth, % of control in [4] stood at 90.8%. In addition, the cell viability, % of control (lower = more cytotoxic) in assay [5] came to 146%. Besides, the viability (% of control) in assay [6] was determined as 95.9%. Also, the Potency result in assay [7], in assay [8] and in assay [16] was “inactive” each time. Further, the values for the Potency in assay [9] and in assay [10] were 16.6 µM (active) and 3.32 µM (active), respectively.

On to `COc1cc2nc(-c3cc(F)ccc3O)nc(N[C@@H]3CNC[C@@H]3C(C)(C)O)c2cc1OC`, for which the parasite growth remaining, % of DMSO control (lower = more inhibition) in [2] stood at 6.09%. For the same compound, the parasite growth, % of control (lower = inhibition) in assay [3] came out at 8.84%. This compound also had a growth, % of control in [4] of 3.61%. Also, in assay [5], the cell viability, % of control (lower = more cytotoxic) was 4.14%. Moreover, in assay [6], the viability (% of control) came out at 5.24%. Moreover, the Potency entry in assay [7] and in [8] was “inactive” throughout. In addition, the Potency is 23.5 µM (active) in [9], 20.9 µM (active) in assay [10] and 23.5 µM (active) in assay [16].

With `CC(C)(O)CC(=O)NCCn1ccc2ncnc(Nc3ccc(Oc4cccc(C(F)(F)F)c4)c(Cl)c3)c21`, in assay [1], the parasite growth, % of DMSO control worked out at 11.6%. Moreover, the parasite growth remaining, % of DMSO control (lower = more inhibition) in assay [2] amounted to 18.3%. In assay [3], this compound displayed a parasite growth, % of control (lower = inhibition) of 23%. In assay [4], this compound showed a growth, % of control of 9.01%. The cell viability, % of control (lower = more cytotoxic) in assay [5] was 75.3%. For the same compound, the viability (% of control) in [6] is 61.4%. The Potency result in assay [7] and in assay [8] was “inactive” in each case. For the same compound, the Potency in assay [9] was 0.935 µM (active); in assay [10], 26.4 µM (active); in assay [11], 26.4 µM (active).

With `CC[C@H](C=C[C@@H](C)[C@H]1CC[C@H]2[C@@H]3CC=C4C[C@@H](O)CC[C@]4(C)[C@@H]3CC[C@]12C)C(C)C`, in assay [2], the parasite growth remaining, % of DMSO control (lower = more inhibition) is 104% [at 9.64 µM]. Besides, the cell viability, % of control (lower = more cytotoxic) in assay [5] stood at 72.7% [at 23.2 µM]. In [6], the viability (% of control) turned out to be 108% [at 23.2 µM]. For the same compound, the Potency result in assay [7], in assay [8], in [9], in assay [10] and in [16] was “inactive” each time.
